Screening results: PubChem BioAssay, National Center for Advancing Translational Sciences (NCATS)
This is a sample that favours compounds with a hit; in the whole collection about 1.8% have one here.
TrxR1 substrate: substrates of rat thioredoxin reductase 1; O89049; Potency, µM (titrated, usually from 114 µM), for the others: at the highest dose activity change, negative = substrate turnover; purified TrxR1 substrate turnover, NADPH consumption readout; 390,000 compounds, 0.01% hits; note: nearly all actives have a fitted effect of over 50% in size
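Rat TrxR1, dispensed at 90 nM, was prereduced with 400 uM NADPH (final) for 5 min at ~22 deg C, then incubated with compound 15 min before 400 uM selenite. A first-read NADPH fluorescence drop versus no-compound background flagged substrates.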
rTrxR1 inhibitor: inhibitors of rat thioredoxin reductase 1 | O89049 | recombinant rTrxR1, NADPH fluorescence consumption, selenite substrate | Potency, µM (doses to about 114 µM), inactives show at the top dose activity change, negative = inhibition, actives largely listed as inhibitors | 390,000 compounds, 1% hits | AID 588453; note: nearly all actives have a fitted effect of over 65% in size
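Rat TrxR1 (90 nM in the dispensed reagent) was pre-reduced with 400 uM NADPH for 5 min at room temperature, then incubated with compound for 15 min. After 400 uM selenite was added, NADPH fluorescence (Ex 340/Em 450 nm) was followed for 8 min.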
GCN5L2 inh: GCN5L2 (KAT2A) acetyltransferase inhibition; Q92830; GCN5L2 HAT assay, ThioGlo1 CoA-SH fluorescence; Potency, µM (titrated, usually from 58.9 µM), for the others: at the top dose activity change, negative = inhibition, usual class: inhibitors; 390,000 compounds, 0.21% hits; AID 504327
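Compounds, pin-transferred from DMSO stocks, meet 20nM GCN5L2 for 15 min before the reaction begins with H3(1-25) peptide (75uM) and acetyl-CoA (70uM). Thiol-reactive ThioGlo1 reports CoA release over 20 min at room temperature.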
VDR inh: blocks the human vitamin D receptor. P11473. 400,000 compounds, 0.93% hits. Potency, µM, inactives show max response, negative = inhibition, most hits filed as inhibitors. VDR-SRC2-3 peptide fluorescence polarization, 2 h. AID 504847
Target sequence (P11473 whole entry, looked up): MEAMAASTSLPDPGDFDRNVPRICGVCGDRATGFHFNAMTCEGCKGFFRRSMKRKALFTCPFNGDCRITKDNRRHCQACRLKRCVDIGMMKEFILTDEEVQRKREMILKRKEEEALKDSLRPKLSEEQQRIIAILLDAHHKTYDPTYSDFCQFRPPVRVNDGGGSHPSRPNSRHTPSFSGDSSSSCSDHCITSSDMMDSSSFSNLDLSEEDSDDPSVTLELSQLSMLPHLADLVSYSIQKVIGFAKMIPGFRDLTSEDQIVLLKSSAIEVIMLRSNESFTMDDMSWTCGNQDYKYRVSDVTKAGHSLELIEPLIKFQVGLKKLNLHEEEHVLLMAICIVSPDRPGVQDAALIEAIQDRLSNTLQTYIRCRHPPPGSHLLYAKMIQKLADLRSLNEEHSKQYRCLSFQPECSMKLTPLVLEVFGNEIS
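VDR–SRC2-3 interaction, FP format. Cmpds 23 nl via pintool, brief spin, 2 h ambient incubation.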
Active calls of the source: *; ? = inconclusive; . = not tested or not shown; ! = not confirmed by another sample; [ ] = dose if it differs, or a comment. Calls come from the whole dose curve; as a rule, active = well fitted curve in the direction sought with a large enough effect; inconclusive = small, poorly fitted or top-dose-only effect, or another doubt; inactive = no such curve, though single readings can be large; an effect the other way counts as inactive or inconclusive. % is set by controls: 0 for no effect and ±100 for the full control effect; potency is the fitted concentration of half-maximal effect.

SMILES	TrxR1 substrate	rTrxR1 inhibitor	GCN5L2 inh	VDR inh
Cc1cccc(-n2c(O)c(/C=C3/C(c4ccccc4)=Nc4ccccc43)c(=O)[nH]c2=O)c1	-5.3%	-26.8%	-5.0%	89.1µM*
O=C1NC(=S)NC(=O)C1=Cc1c(Cl)cccc1Cl	5.7%[57.1 µM]	-77.0%[57.1 µM]	.	15.8µM*
N#CC(C#N)=NNc1ccc(OC(F)(F)F)cc1	.	.	?	0.891µM*
CC(C)(C)OC(=O)C(Br)CCBr (stereo not given)	.	.	?	-0.9%
CCOC(=O)N(c1ccccc1)P1(=S)OCCO1	-10.8%	-9.2%	2.3%	79.4µM*
Cc1c(F)c(F)c(COC(=O)C2C(/C=C(\Cl)C(F)(F)F)C2(C)C)c(F)c1F (stereo not given)	.	.	0.0%	-4.1%
O=C(N[C@@H]1CN2CCC1CC2)c1cc(Cl)cc2[nH]cnc12	.	.	0.9%	12.7%
CCc1c(C)nc(N)nc1N1N=C1SC(C(C)=O)C(C)=O	0.1%	-19.9%	-18.6%	22.4µM*
Cc1oc(-c2ccc(Cl)cc2)nc1CS(=O)CC(=O)N1CCC2(CC1)OCCO2 (stereo not given)	24.7%	50.1µM*	-17.3%	-13.3%
Cc1noc(C)c1C(=O)N1CCC2(CC1)Oc1ccc(F)cc1C(=O)C21CC(c2ccc(Cl)cc2)=NO1 (stereo not given)	4.3%	?	-8.7%	0.8%
O=[N+]([O-])c1ccc(C(c2ccc([N+](=O)[O-])cc2)c2ccc([N+](=O)[O-])cc2)cc1	-1.4%[2.29 µM]	12.9%[57.1 µM]	.	-5.6%
COc1cc2c(cc1OC)[C@@H]1C(=O)c3ccc(OC)c(CC=C(C)C)c3OC1CO2 (stereo not given in full)	.	.	?	-6.6%
N[C@H](CCP(=O)(O)O)C(=O)O	.	.	-8.4%	-1.9%
CC(C)C1C(=O)O[C@@H]2CCN3CC=C(COC(=O)[C@](C)(O)[C@]1(C)O)[C@H]23 (stereo not given in full)	.	.	-3.7%	13.2%
CC(C)[C@@]1(NC(=O)[C@H]2CC3c4cccc5[nH]cc(c45)C[C@H]3N(C)C2)O[C@@]2(O)C3CCCN3C(=O)[C@@H](Cc3ccccc3)N2C1=O (stereo not given in full)	.	.	-23.8%	-0.7%
CC1=NN(c2ccccc2)C(=O)/C1=C/c1c(O)[nH]c(=S)[nH]c1=O	?	17.8µM*	3.9%	?
CN(C)C(=S)SC(=S)N(C)C	.	.	?	28.2µM*
COc1ccc(N2C(=O)/C(=C/c3ccc(OC)c(OC)c3)C(=O)NC2=S)cc1	-0.5%	12.6µM*	-15.8%	?
CN(C)c1ccc(N=O)cc1	?	5.01µM*	.	.
CCOC(=O)C1=CC(=C2C(=O)N(CC)C(=S)N(CC)C2=O)c2ccccc2O1	-10.1%	39.8µM*	-6.5%	?
COC(=O)[C@@]1(O)C[C@@H]2O[C@@]1(C)n1c3ccccc3c3c4c(c5c6ccccc6n2c5c31)C(=O)NC4	.	.	-3.0%	10.6%
CCCN(CCC)CCc1ccc(O)c(O)c1	14.6%[57.1 µM]	3.9%[57.1 µM]	-4.8%	10.3%
CCOP1(=S)Oc2cc3c(cc2C(C(=O)OC)(C(F)(F)F)O1)OCO3 (stereo not given)	-5.1%[57.1 µM]	-8.8%[57.1 µM]	0.6%	79.4µM*
O=C(CSc1ccc(-c2ccco2)nn1)Nc1ccccc1	7.1%[57.1 µM]	20µM*	-7.7%	-4.8%
O=C1NC(=O)N(Cc2ccccc2)C(=O)/C1=C\N1CCCc2ccccc21	-6.2%	?	?	35.5µM*
SMILES	TrxR1 substrate	rTrxR1 inhibitor	GCN5L2 inh	VDR inh
CCCC(=O)NC(Oc1ccc(C(C)=O)cc1)C(Cl)(Cl)Cl (stereo not given)	1.8%	25.1µM*	-3.1%	-3.5%
CN(C)C(=S)SSC(=S)N(C)C	7.0%	17.3%	14.1µM*	2.51µM*!
COc1ccc(/C=C2/C(=O)N(c3ccccc3)N=C2C)cc1	-10.3%	?	.	89.1µM*
O=C1NC(=O)C(=Cc2ccsc2)C(=O)N1	0.3%[57.1 µM]	?	9.0%	-10.1%
CCOc1ccccc1N1C(=O)NC(=O)/C(=C/c2ccc3c4c(cccc24)CC3)C1=O	87.3%	22.4µM*	-18.5%	?
Cc1c(C=O)c2ccccc2n1Cc1cccc(F)c1	-6.6%	-9.5%	-4.1%	20µM*
c1ccc(SSc2ccccc2)cc1	2.9%	97.8%	-1.6%	31.6µM*
